Screening results deposited in PubChem by National Center for Advancing Translational Sciences (NCATS).
Sampled rows, rich in hits. Any-hit rate of the full collection: about 2.3%.
Lassa entry inh: blocks Lassa virus binding to or entry into cells; Lassa virus pseudotype entry inhibition, cell reporter; Potency, µM (series often up to 37.9 µM), for inactives: top-dose activity change, negative = inhibition, usual class: inhibitors; 1.2% of 300,000 active; AID 540256; calls by dose curve; tested in HEK293 cells; also: nearly all actives have a fitted effect of over 50% in size
Marburg entry inh: Marburg virus entry inhibition. AID 540276. Marburg virus pseudotyped entry inhibition, cell reporter. 1.8% of 300,000 active. Potency, µM (titrated, usually from 37.8 µM), for the others: top-dose activity change, negative = inhibition, actives largely listed as inhibitors; calls by dose curve; tested in HEK293 cells
AMA1 RON2 block: inhibitors of Plasmodium falciparum AMA1-RON2 interaction. AlphaScreen AMA1-biotinylated RON2 peptide binding. Potency, µM (titrated, usually from 58.2 µM), without a hit: at the highest dose activity change, negative = inhibition, hits mostly inhibitors. 0.2% of 360,000 active. AID 720542;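 also: 0% = vehicle wells and -100% = peptide control; nearly all actives have a fitted effect of over 45% in size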
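AMA1 (3D7) with his tag at 25 nM final met compounds first, then biotinylated RON2 peptide at 25 nM; detection used donor plus acceptor beads, 10 µg/mL apiece, read by AlphaScreen after 30 min at room temperature.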
AmpC inh no detg: inhibitors of E. coli AmpC beta-lactamase without detergent; 0.52% of 330,000 active; P00811; Potency, µM (highest dose often 57.1 µM), for inactives: at the highest dose activity change, negative = inhibition, most hits filed as inhibitors; AmpC nitrocefin hydrolysis, absorbance 480 nm, 0.0001% Triton; AID 485341;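 also: plate controls were no compound for no effect and no enzyme for full effect; nearly all actives have a fitted effect of over 20% in size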
Target sequence (P00811 whole entry, looked up): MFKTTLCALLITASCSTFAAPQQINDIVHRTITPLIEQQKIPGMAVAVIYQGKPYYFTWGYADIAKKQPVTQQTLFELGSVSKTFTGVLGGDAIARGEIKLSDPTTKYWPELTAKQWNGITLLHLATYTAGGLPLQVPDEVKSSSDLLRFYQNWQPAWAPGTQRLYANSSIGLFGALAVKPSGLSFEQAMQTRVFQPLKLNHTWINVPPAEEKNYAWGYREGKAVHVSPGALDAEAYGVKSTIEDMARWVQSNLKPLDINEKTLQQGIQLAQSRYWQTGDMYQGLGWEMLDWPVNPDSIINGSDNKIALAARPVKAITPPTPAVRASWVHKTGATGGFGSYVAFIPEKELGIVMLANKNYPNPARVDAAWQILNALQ
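20 mM phosphate pH 7.0 + 0.01% (detergent screen) or 0.0001% Triton X-100; 5.3 nM AmpC reagent; cpd preinc 15 min RT; nitrocefin (800 uM stock) to start; A480 q20 s × 4 min; Activity was normalised to no-enzyme and no-compound control wells.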
AmpC inh detg: AmpC beta-lactamase inhibition with detergent present. AID 485294. AmpC hydrolysis of nitrocefin, absorbance 480 nm, 0.01% Triton. Potency, µM (series often up to 114 µM), for inactives: at the top dose activity change, negative = inhibition, most hits filed as inhibitors. 0.041% of 370,000 active. P00811;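 also: 0% = no-compound wells and -100% = no-enzyme wells; nearly all actives have a fitted effect of over 25% in size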
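AmpC (5.3 nM in the dispensed reagent) in 20 mM phosphate pH 7.0 with 0.01% (detergent screen) or 0.0001% Triton X-100 was preincubated with compounds for 15 min at room temperature. Nitrocefin was then added from an 800 uM solution, and hydrolysis was followed at 480 nm.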
* marks the source's active call; other numbers are inactive results; [ ] = remark or other dose. Unless noted, calls follow the shape of the dose curve; as a rule, active = well fitted curve in the direction sought with a large enough effect; inconclusive = small, poorly fitted or top-dose-only effect, or another doubt; inactive = no such curve, though single readings can be large; an effect the other way counts as inactive or inconclusive. Unless noted, % is scaled to controls: 0 for no effect and ±100 for the full control effect; potency is read from the fitted curve at half-maximal effect.

How did C[C@H]1CC[C@H]2C(=O)O[C@H](CO)CN2[C@@H]1c1ccc(Br)cc1 do in these assays?
Marburg entry inh: -20%[14.2 µM]

What do the screens show for `COc1ccc(N=C2NC(=O)/C(=C/C=C/c3ccccc3)S2)cc1`?
Lassa entry inh: 1µM*; Marburg entry inh: -9%; AMA1 RON2 block: 28%; AmpC inh no detg: -16%; AmpC inh detg: 3%

How did COc1ccc(N=C(N(C)C)P(=O)(N(C)C)N(C)C)cc1 do in these assays?
Lassa entry inh: -1%[46.1 µM]; Marburg entry inh: inconclusive; AMA1 RON2 block: -12%; AmpC inh no detg: 28µM*; AmpC inh detg: inconclusive

Results for COc1ccc(C(=O)Nc2ccccc2)cc1NC(=O)c1ccc([N+](=O)[O-])cc1 ?
Lassa entry inh: inconclusive; Marburg entry inh: inconclusive; AMA1 RON2 block: -10%; AmpC inh no detg: 18µM*; AmpC inh detg: -9%

How did O=C(C1CCC1)N1CCc2cc(S(=O)(=O)NCCN3CCN(c4ccccc4F)CC3)ccc21 do in these assays?
Lassa entry inh: 16µM*; Marburg entry inh: 13µM*; AMA1 RON2 block: -8%; AmpC inh no detg: 55%; AmpC inh detg: -2%

How did CC=COC(=O)N[C@@H](c1ccccc1)[C@]1(C(=O)OCC)CCCC1=O do in these assays?
Marburg entry inh: 2%[14.2 µM]

What do the screens show for `Oc1ccc(/C=N/NC(=S)NCc2ccco2)cc1`?
Lassa entry inh: inconclusive; Marburg entry inh: 0%; AMA1 RON2 block: 0%; AmpC inh no detg: -36%; AmpC inh detg: -13%

Results for CCC(=O)NCc1cc(-c2nn(C)c(=O)c3ccccc23)ccc1C ?
Lassa entry inh: 17%; Marburg entry inh: 0%; AMA1 RON2 block: 0%; AmpC inh no detg: 0%; AmpC inh detg: 0%

How did Cc1ccsc1/C=C1\CCC(C2CCCC2)C1=O (configuration not stated) do in these assays?
Lassa entry inh: inconclusive; Marburg entry inh: 7.9µM*; AMA1 RON2 block: 26%; AmpC inh no detg: -29%; AmpC inh detg: inconclusive

How did COc1ccccc1/C=C/C(=O)OCC(=O)c1c(N)n(C)c(=O)n(C)c1=O do in these assays?
Lassa entry inh: 18%; Marburg entry inh: 0.89µM*; AMA1 RON2 block: -5%; AmpC inh no detg: 4%; AmpC inh detg: -7%

How did Cc1nc(NC(=O)CSc2nc3cccnc3n2C2CCCCC2)sc1C do in these assays?
Lassa entry inh: -18%; Marburg entry inh: -10%[46.1 µM]; AMA1 RON2 block: 8%; AmpC inh no detg: 0%; AmpC inh detg: inconclusive

What do the screens show for `C=C(C)C1CC23C(=O)[C@]4(C(=O)c5ccccc5)C[C@@]5(C)CCC(CC2C1(C)C)(C4=O)[C@@]35OC` (some centres not stated)?
Marburg entry inh: 9%[14.2 µM]

Results for N#Cc1ccccc1Cn1c(=O)n(CCCC(=O)NCc2ccccc2Cl)c(=O)c2ccccc21 ?
Lassa entry inh: -1%[46.1 µM]; Marburg entry inh: inconclusive; AmpC inh detg: 0%

Results for c1ccc(-c2nn3c(-c4ccccc4)nnc3s2)cc1 ?
Lassa entry inh: -1%; Marburg entry inh: 5%; AMA1 RON2 block: -11%; AmpC inh no detg: -11%; AmpC inh detg: -4%

What do the screens show for `O=C(Nc1cccc(Cl)c1)c1cccc(Oc2ccc([N+](=O)[O-])cc2Cl)c1`?
Lassa entry inh: -6%; Marburg entry inh: -29%; AMA1 RON2 block: -14%; AmpC inh no detg: inconclusive; AmpC inh detg: -18%

How did CCCCNC(=O)Oc1c(Br)cc2sc(=O)oc2c1Br do in these assays?
Marburg entry inh: 7%; AmpC inh no detg: inconclusive; AmpC inh detg: 45µM*

How did Nc1ccc(Br)cc1C(=O)c1ccccc1 do in these assays?
AMA1 RON2 block: -21%; AmpC inh no detg: -14%; AmpC inh detg: 2%

What do the screens show for `CCn1c(-c2ccc(C)cc2)nn(CC(=O)NCCc2ccccc2)c1=S`?
Lassa entry inh: inconclusive; Marburg entry inh: 8.9µM*; AMA1 RON2 block: -7%; AmpC inh no detg: 4%; AmpC inh detg: -9%

Results for CCOC(=O)C1=C2C=C(OC)C=CC2OC1CN(CC)CC (configuration not stated) ?
Marburg entry inh: -17%[46.1 µM]

How did CCc1nc2ccc(C(=O)NCc3ccccc3OC)cn2c1N(CC)CCN(C)C do in these assays?
AMA1 RON2 block: -2%

How did CC(c1ccccc1)N(CCC(c1ccccc1)C1CCOC(C)(C)C1)C(=O)c1ccco1 (configuration not stated) do in these assays?
Lassa entry inh: inconclusive; Marburg entry inh: 4µM*; AMA1 RON2 block: -23%; AmpC inh no detg: 138%; AmpC inh detg: inconclusive

Results for CCN1C(=NCc2ccc3c(c2)OCO3)NC(CCc2ccccc2)C(C(=O)OC)=C1C (configuration not stated) ?
Lassa entry inh: inconclusive; Marburg entry inh: -30%[14.2 µM]

What do the screens show for `COc1ccc(NC(=O)C2(c3cccs3)CCOCC2)cc1Cl`?
Lassa entry inh: -3%[46.1 µM]; AmpC inh detg: 4%

What do the screens show for `NC(N)=N/N=C/c1ccc(N(c2ccccc2)c2ccccc2)cc1`?
AMA1 RON2 block: 31%; AmpC inh no detg: -18%; AmpC inh detg: 1%

Results for Cc1ccc(C2CC(=O)c3cnc(N4CCc5ccccc5C4)nc3C2)cc1 (configuration not stated) ?
Lassa entry inh: 3.7µM*; Marburg entry inh: -1%; AMA1 RON2 block: -11%; AmpC inh no detg: 31%; AmpC inh detg: -12%

Results for CCc1nnc(NC(=O)CSc2nc3cccnc3n2C2CCCCC2)s1 ?
Lassa entry inh: 5.6µM*; Marburg entry inh: 2.5µM*; AMA1 RON2 block: -11%; AmpC inh no detg: 91%; AmpC inh detg: -2%

What do the screens show for `CN1CCC(Oc2ccccc2Sc2ccccc2)CC1`?
Lassa entry inh: 8.2µM*; Marburg entry inh: 10µM*; AMA1 RON2 block: -28%; AmpC inh no detg: 33%; AmpC inh detg: inconclusive

Results for COc1ccc(N=C2NC(=O)/C(=C\C=C\c3ccccc3)S2)cc1 ?
Lassa entry inh: inconclusive; Marburg entry inh: -2%[46.1 µM]; AMA1 RON2 block: -14%; AmpC inh no detg: -13%; AmpC inh detg: 11%

How did CC(C)Cn1c(N)c(C(=O)COC(=O)/C=C/c2ccccc2)c(=O)n(C)c1=O do in these assays?
Lassa entry inh: inconclusive; Marburg entry inh: 10µM*; AMA1 RON2 block: -13%; AmpC inh no detg: 19%; AmpC inh detg: inconclusive

What do the screens show for `CN(C)c1cc2c3ccccc3n(C)c2cc1N`?
Lassa entry inh: 9%; Marburg entry inh: inconclusive; AMA1 RON2 block: 3.5µM*

Results for COc1ccc(-c2nn(CC(=O)NCCc3ccccc3)c(=S)n2C)cc1 ?
Lassa entry inh: 13µM*; Marburg entry inh: inconclusive; AMA1 RON2 block: -3%; AmpC inh no detg: -7%; AmpC inh detg: -3%

What do the screens show for `Clc1ccccc1-c1nnc2sc(-c3ccncc3)nn12`?
AMA1 RON2 block: 2%; AmpC inh no detg: -14%; AmpC inh detg: -13%
